Compounds with a hit are over-represented: about 7% of the library has one in this group of screens.
KLK7 zymogen act – activators of human kallikrein-7 zymogen. P49862. purified proKLK7, EDANS-DABCYL substrate fluorescence; 100% is mature enzyme control, 0% vehicle. activation, % at 7 µM. 370,000 compounds, 0.9% hits;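 active means activation above the mean of all tested compounds plus 3 SD, computed per campaign excluding outliers beyond control limits, cut at about 13% in these data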
AHR act – activators of human aryl hydrocarbon receptor; AID 2796; P35869; activation, % at 5 µM; 320,000 compounds, 2.5% hits; AHR-responsive luciferase reporter cells, luminescence; in the data active means activation above about 47%
ADAM17 inh – inhibits human ADAM17; AID 720648; recombinant ADAM17, EDANS/DABCYL FRET peptide cleavage; P78536; 370,000 compounds, 0.83% hits; inhibition, % at 6.95 µM;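 active means inhibition above the mean of compounds lying between control limits plus 3 SD, set per campaign, cut at about 8.5% in these data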
NR3A LBD binder – modulators (binders) of human NR3A ligand-binding domain; NR3A LBD differential scanning fluorimetry, Tm shift; 0% = protein alone, 100% = glycine-bound protein; 340,000 compounds, 2.5% hits; Tm shift relative to glycine control, % at 25 µM; AID 1259313;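 active means melting temperature shift of at least 10% of the positive control shift, at one fixed dose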
ADAM10 inh – ADAM10 inhibition, QFRET primary screen | O14672 | AID 720582 | inhibition, % at 7 µM | 370,000 compounds, 0.62% hits | recombinant ADAM10, EDANS/DABCYL FRET peptide cleavage, 3 h;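 active means inhibition above a per-campaign cutoff equal to the mean of compounds falling between control-based bounds plus 3 SD, cut at about 20% in these data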
Target sequence (O14672 214-748 limits assumed): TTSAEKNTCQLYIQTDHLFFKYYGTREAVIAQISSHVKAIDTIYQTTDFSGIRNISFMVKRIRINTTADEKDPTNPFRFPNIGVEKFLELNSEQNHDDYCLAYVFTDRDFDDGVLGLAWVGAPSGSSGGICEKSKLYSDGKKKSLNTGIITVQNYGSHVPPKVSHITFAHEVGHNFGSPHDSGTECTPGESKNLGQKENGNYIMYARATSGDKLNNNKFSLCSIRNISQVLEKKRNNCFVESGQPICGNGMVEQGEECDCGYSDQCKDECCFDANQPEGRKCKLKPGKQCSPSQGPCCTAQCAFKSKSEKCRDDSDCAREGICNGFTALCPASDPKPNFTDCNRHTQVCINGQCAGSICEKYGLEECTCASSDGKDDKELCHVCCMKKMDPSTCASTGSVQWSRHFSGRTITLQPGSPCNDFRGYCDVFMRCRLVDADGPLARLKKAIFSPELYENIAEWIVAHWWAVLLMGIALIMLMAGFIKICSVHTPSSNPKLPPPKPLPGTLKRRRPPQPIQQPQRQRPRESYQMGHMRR
rCAG RNA binder – r(CAG) repeat RNA binding; TO-PRO-1 dye displacement fluorescence; inhibition, % at 3 µM; 370,000 compounds, 1.3% hits;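 active means inhibition above the plate cutoff, the mean of all test compounds on that plate plus 3 SD, cut at about 35% in these data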;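 further: higher means more dye released from RNA so lower well fluorescence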
Large screens that a line does not name were inactive.

Cc1ccc(C)c(N2CCN(S(=O)(=O)c3ccc4c(c3)NC(=O)CO4)CC2)c1	NR3A LBD binder 11
Cc1ccc(S(=O)(=O)N(C)CC(=O)N2CCCCCC2)cc1	none
Fc1ccc(-c2ccnc3nc(-n4cccc4)nn23)cc1	none
O=C(Nc1ccc(F)cc1)c1cccnn1	AHR act 51
COC(=O)[C@@]12C[C@@H](CC(=O)NCc3cccc4ccccc34)C(=O)N(Cc3cccc4ccccc34)C1=CCC(C)(C)C2	none (no result: AHR act, NR3A LBD binder)
O=C1c2ccccc2C(=O)N1OCCOCCOCCON1C(=O)c2ccccc2C1=O	none
COc1ccc(CNc2cc(C)ccn2)cc1	NR3A LBD binder 10
Cc1cc(C)nc(/N=C(\N)Nc2cccc([N+](=O)[O-])c2)n1	AHR act 52
Cc1cccc(N=C2NC(=O)/C(=C/c3cccnc3)S2)c1C	AHR act 47
Fc1ccc2cc(-c3ccccc3F)ncc2c1	AHR act 76
CCC1CCc2sc(C(=O)Nc3cc(S(=O)(=O)N4CCOCC4)ccc3OC)cc2C1 (configuration not stated)	none (no result: KLK7 zymogen act, AHR act, NR3A LBD binder, rCAG RNA binder)
O=C(NCc1nc2ccccc2[nH]1)c1ccco1	none
COc1ccc(OCC(=O)N/N=C2\CCCCc3ccccc32)cc1	none
O=C(NC1CCCCN(Cc2cccc(C(F)(F)F)c2)C1=O)c1ccc(-c2ccccc2)cc1 (configuration not stated)	none (no result: AHR act, NR3A LBD binder)
Cc1cc(C)n(-c2nc(-c3ccc(Cl)cc3)cs2)n1	AHR act 60
Cc1cc2c(cc1S(=O)(=O)N1CCN(c3ccccc3F)CC1)OCC(=O)N2	NR3A LBD binder 13
CCCCOc1ccc(C(=O)NC2CCCCN(Cc3ccc(Cl)cc3)C2=O)cc1 (configuration not stated)	none (no result: AHR act, NR3A LBD binder)
CCOc1ccc(-n2c(SCC(=O)Nc3ccc4c(c3)OCCO4)nnc2-c2ccncc2)cc1	none (no result: AHR act, NR3A LBD binder)
Cc1cc(NCCCn2ccnc2)n2ncc(-c3ccc(Cl)cc3)c2n1	AHR act 125.9
CC1(C)CC(c2nc(-c3ccccc3)cs2)CCS1 (configuration not stated)	NR3A LBD binder 10
Nc1c(C(=O)Nc2nc3ccccc3s2)sc2nc(-c3cccs3)ccc12	NR3A LBD binder 27.9 (no result: KLK7 zymogen act, ADAM17 inh, ADAM10 inh, rCAG RNA binder)
FC(F)(F)c1ccc(-c2nc3ccccc3s2)cc1	none (no result: AHR act, NR3A LBD binder)
COC(=O)N1C[C@H](OCc2ccccc2)[C@H]2C[C@@H]1c1ccccc1O2	none (no result: AHR act, NR3A LBD binder)
O=C(Nc1cccnc1)c1sc(Nc2ccccc2)nc1-c1ccccc1	NR3A LBD binder 27
O=C(NCCc1c[nH]c2ccccc12)c1ccc2c(c1)OCO2	NR3A LBD binder 22
CCCc1cc(NCCCn2ccnc2)n2nc(C)c(-c3ccccc3)c2n1	AHR act 62.6
CCc1nnc(N/N=C/c2ccccc2Cl)n1N	AHR act 53
C/C(=N\NC(=S)NCc1ccccc1)c1ccc(Br)cc1	none
CS(=O)(=O)NN1C(=O)c2ccccc2NC1c1cc2ccccc2nc1Cl (configuration not stated)	none
Cc1c(C(=O)NC2CCOC2)oc2c(F)cccc12 (configuration not stated)	AHR act 79
CC(C)CCn1cnc2c([nH]c3cccc(Cl)c32)c1=O	AHR act 60
O=c1c2[nH]c3ccccc3c2ncn1C1CCCCC1	AHR act 48
Cc1ccc(C)c(C(=O)NC(C)c2ccc(-n3ccnc3)cc2)c1 (configuration not stated)	AHR act 78
COc1ccc2nc(N/C(N)=N/S(C)(=O)=O)nc(C)c2c1	none
CCOC(=O)c1cc2sccc2n1CC(=O)N1c2ccccc2CC1C (configuration not stated)	NR3A LBD binder 12
C[C@@H]1O[C@@H](OC[C@H]2O[C@@H](Oc3c(-c4ccc(O)c(O)c4)oc4cc(O)cc(O)c4c3=O)[C@H](O)[C@@H](O)[C@@H]2O)[C@H](O)[C@H](O)[C@H]1O	none
COC(=O)C1=C(C)N(C)C(=NCc2ccc3c(c2)OCO3)NC1c1ccc(F)cc1 (configuration not stated)	none (no result: AHR act, NR3A LBD binder)
O=[N+]([O-])c1ccc(C=CC=Cc2ccccc2)cc1	none (no result: AHR act, NR3A LBD binder)
Cc1ccc(-c2nc3cc(C)c(Br)c(C)n3c2Cc2ccsc2)cc1	none (no result: AHR act, NR3A LBD binder)
Cc1ccc(C(=O)ONC(=O)c2ccc(Cl)cc2)cc1[N+](=O)[O-]	AHR act 55
Nc1ccc(-c2nc3ccc([N+](=O)[O-])cc3[nH]2)cc1	NR3A LBD binder 25
O=C(CCS(=O)(=O)c1ccccc1)Nc1ccc(-c2nc3ccccc3s2)c(O)c1	NR3A LBD binder 15
O=c1c2ccccc2c(C=Nc2ccc(S(=O)(=O)N3CCCCC3)cc2)c(O)n1-c1ccc(Cl)cn1	none
CCOc1cc(/C=N\Nc2ccc([N+](=O)[O-])cc2)ccc1OCC(=O)Nc1ccc(C)c(C)c1	NR3A LBD binder 15
Cc1ccc(S(=O)(=O)N(C)[C@H]2C[C@H]3c4[nH]c5cccc(-c6ccccc6)c5c4CCN3C(=O)[C@H]2[C@H](C)O)cc1	none (no result: AHR act, NR3A LBD binder)
O=C(OC12CCCN(C1)/C(=C/c1cccc(Cl)c1)C2)C1CCCC1 (configuration not stated)	none (no result: AHR act, NR3A LBD binder)
CCOC(=O)C1=CCN(S(=O)(=O)c2ccc(Cl)cc2)C1c1cccc(Br)c1 (configuration not stated)	none (no result: AHR act, NR3A LBD binder)
Cc1cnc(C(=O)N(c2ccc(N3CCOCC3)cc2)C2C(=O)Nc3ccccc3N=C2c2ccc(F)cc2)cn1 (configuration not stated)	none (no result: AHR act, NR3A LBD binder)
CC1(C)CC(=O)C=C(c2ccccc2-c2ccc3c(c2)OCO3)C1=O	none (no result: AHR act, NR3A LBD binder)
O=C(Nc1ccc(Cl)cc1Cl)C1=Cc2ccccc2OC1	none
Cc1onc(-c2ccccc2Cl)c1C(O)c1ccc(F)cc1 (configuration not stated)	none
O=C(Nc1ccccc1N1CCCCC1)c1ccc(-c2cccc(Cl)c2)o1	none
CC(=O)Nc1ccc(Nc2cc(C)nc3c(-c4ccccc4)cnn23)cc1	NR3A LBD binder 33
Cc1cc2cc3c(cc2n2c(SCC(=O)Nc4nc(-c5ccccc5)cs4)nnc12)OCO3	none (no result: KLK7 zymogen act, AHR act, NR3A LBD binder, rCAG RNA binder)
O=C(Nc1ccccc1)Nc1ccc(S(=O)(=O)N2CCCCC2)cc1	NR3A LBD binder 22
Cc1cccn2cc(-c3ccc(Cl)cc3)nc12	AHR act 71
Clc1cc(Cl)cc(Nc2ncnc(-n3cccc3)n2)c1	AHR act 54.1
COc1ccccc1NC(=O)Nc1nnc(C(C)C)s1	AHR act 60
CC(C)CN1C(=O)[C@]2(CC(=O)N(C)C2c2ccccc2)c2cc(-n3cc(C4=CCCCC4)nn3)ccc21 (some centres not stated)	none (no result: AHR act, NR3A LBD binder)
Cc1cc(-n2c(C)cc(C(=O)COc3ccc(Cl)cc3C(N)=O)c2C)no1	AHR act 47
CN1CCN(c2ccc3c(c2)Oc2ccccc2CN(Cc2cn(Cc4cccc(C(F)(F)F)c4)nn2)S3(=O)=O)CC1	none (no result: AHR act, NR3A LBD binder)
C=CCN(Cc1ccc(OC)c(OC)c1)C(=O)c1cc2cc(F)ccc2[nH]1	AHR act 47
Cc1cc(C(=O)NN=Cc2cccc(O)c2)n[nH]1	none (no result: AHR act, NR3A LBD binder)
Cc1ccccc1Cn1ccc(NC(=O)c2cnn3c(C(F)(F)F)cc(-c4ccco4)nc23)n1	AHR act 48
COc1c([N+](=O)[O-])c(=O)oc2ccccc12	NR3A LBD binder 13
COc1ccc(NC(=O)/C(N=Nc2cc(S(=O)(=O)Nc3ccc(OC)cc3)ccc2OC)=C(\C)O)cc1	NR3A LBD binder 11
COC(=O)C1CN(CCc2ccccc2)CCS(=O)(=O)N1Cc1ccccc1 (configuration not stated)	none (no result: AHR act, NR3A LBD binder)
O=C(O)c1ccc(/C=N/Nc2nnnn2-c2ccccc2)cc1	NR3A LBD binder 10
